High-throughput results deposited in PubChem BioAssay by Sanford-Burnham Center for Chemical Genomics.
Most compounds without a hit are left out; they make up all but 3.2% or so of the library.
FAS-TE inh: inhibitors of human fatty acid synthase thioesterase domain | recombinant FAS-TE, OMFH fluorogenic substrate, fluorescence endpoint | inhibition, % at 15 µM | 0.67% of 360,000 active | AID 602261;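 active = compounds whose normalised, plate-corrected inhibition of enzyme fluorescence in the single-dose primary screen is 50% or more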;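 note: 0% = DMSO with enzyme and 100% = substrate without enzyme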
Target sequence (P49327 whole entry, looked up, the tested form may be a part): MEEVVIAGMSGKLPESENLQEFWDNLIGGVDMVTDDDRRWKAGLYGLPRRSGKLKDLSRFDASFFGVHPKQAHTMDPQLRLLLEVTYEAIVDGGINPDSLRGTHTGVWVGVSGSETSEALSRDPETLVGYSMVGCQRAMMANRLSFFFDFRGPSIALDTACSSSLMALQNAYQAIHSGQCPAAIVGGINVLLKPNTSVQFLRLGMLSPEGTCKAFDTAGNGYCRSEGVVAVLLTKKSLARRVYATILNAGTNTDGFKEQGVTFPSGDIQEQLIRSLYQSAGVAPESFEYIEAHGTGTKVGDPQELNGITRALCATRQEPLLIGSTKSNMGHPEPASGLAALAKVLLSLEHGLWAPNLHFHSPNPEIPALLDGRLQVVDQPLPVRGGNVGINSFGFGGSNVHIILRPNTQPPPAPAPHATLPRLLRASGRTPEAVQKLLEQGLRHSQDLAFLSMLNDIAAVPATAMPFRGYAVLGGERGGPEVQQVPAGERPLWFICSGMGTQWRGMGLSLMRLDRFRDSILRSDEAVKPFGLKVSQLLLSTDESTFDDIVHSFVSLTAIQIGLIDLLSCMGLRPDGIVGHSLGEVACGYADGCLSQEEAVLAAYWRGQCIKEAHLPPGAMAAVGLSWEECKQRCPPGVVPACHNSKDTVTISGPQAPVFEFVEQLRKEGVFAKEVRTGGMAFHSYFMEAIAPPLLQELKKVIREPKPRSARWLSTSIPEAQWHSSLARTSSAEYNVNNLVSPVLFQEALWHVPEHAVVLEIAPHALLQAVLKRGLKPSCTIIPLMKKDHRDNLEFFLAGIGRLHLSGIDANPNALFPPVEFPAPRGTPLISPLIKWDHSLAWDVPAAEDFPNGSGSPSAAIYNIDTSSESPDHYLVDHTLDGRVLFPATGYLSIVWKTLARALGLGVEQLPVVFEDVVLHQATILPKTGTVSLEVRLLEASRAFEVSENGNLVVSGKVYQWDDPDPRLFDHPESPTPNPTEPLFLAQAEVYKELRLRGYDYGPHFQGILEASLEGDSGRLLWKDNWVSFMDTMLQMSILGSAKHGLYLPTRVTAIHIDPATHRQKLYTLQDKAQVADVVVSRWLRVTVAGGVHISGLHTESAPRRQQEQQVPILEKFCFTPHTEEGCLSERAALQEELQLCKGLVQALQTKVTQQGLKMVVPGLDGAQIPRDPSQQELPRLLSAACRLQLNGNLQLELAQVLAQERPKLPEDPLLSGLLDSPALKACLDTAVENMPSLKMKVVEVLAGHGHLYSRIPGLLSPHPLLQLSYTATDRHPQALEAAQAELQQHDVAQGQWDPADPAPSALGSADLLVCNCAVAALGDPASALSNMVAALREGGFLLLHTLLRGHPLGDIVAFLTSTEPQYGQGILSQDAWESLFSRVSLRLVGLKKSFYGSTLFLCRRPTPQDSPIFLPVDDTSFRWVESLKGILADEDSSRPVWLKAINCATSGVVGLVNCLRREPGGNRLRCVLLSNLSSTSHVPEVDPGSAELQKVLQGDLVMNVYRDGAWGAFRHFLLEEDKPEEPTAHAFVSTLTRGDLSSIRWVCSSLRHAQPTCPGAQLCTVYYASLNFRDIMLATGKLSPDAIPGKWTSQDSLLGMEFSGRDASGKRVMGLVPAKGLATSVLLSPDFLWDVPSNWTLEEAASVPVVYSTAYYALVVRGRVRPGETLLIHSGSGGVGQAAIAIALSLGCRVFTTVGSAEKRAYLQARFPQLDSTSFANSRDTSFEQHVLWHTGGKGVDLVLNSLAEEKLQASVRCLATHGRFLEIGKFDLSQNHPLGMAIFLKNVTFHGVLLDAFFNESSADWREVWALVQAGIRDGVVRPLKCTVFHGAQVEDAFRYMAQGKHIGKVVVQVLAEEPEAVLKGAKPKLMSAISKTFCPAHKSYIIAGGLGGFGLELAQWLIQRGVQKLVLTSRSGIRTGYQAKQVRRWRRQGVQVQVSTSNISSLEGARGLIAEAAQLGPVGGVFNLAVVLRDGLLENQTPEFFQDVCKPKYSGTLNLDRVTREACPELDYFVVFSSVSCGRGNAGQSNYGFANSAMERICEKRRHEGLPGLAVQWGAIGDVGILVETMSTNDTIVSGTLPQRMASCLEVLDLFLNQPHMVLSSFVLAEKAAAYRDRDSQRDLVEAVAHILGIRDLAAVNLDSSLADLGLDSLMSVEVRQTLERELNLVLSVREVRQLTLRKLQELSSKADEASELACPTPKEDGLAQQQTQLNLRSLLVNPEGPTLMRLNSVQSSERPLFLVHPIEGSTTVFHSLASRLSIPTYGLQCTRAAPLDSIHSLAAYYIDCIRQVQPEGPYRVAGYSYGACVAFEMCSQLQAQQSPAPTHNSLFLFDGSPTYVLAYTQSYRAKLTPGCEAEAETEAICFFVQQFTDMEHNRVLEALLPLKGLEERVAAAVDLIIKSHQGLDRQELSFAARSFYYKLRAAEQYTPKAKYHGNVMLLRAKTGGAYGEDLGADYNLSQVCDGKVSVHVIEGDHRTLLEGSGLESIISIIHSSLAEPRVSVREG
CRFR2-BP ag: CRF-BP/CRF-R2 complex agonism | 0.46% of 350,000 active | AID 588473 | HEK293 CRF-R2/CRF-BP, calcium dye fluorescence (FLIPR); percent of saturating CRF peptide response | activation, % at 13.2 µM;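 active = activation of at least 50%, plus an integration ratio under a set limit after plate pattern correction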;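 note: plate controls were neutral control wells without compound for no effect and CRF at EC100 for full effect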
CRFR2-BP antag: CRF-BP/CRF-R2 complex antagonism; HEK293 CRF-R2/CRF-BP, CRF-induced calcium fluorescence; inhibition, % at 11.8 µM; 0.59% of 350,000 active;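 active = inhibition of the ligand-induced calcium signal above about 50% at the single tested concentration, limit read from the data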
PfG6PD inh: PfG6PD (Plasmodium falciparum) enzyme inhibition; PfGluPho enzyme, NADPH resazurin-diaphorase fluorescence; 0.78% of 350,000 active; inhibition, % at 20 µM;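 active = inhibition reaching at least a set limit at 20 µM in the primary screen, cut at about 59% in these data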;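 note: 0% = DMSO wells with substrate and 100% = DMSO wells lacking glucose-6-phosphate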
Cardio protect: modulators protecting cardiomyocytes from myocardial damage; protection from H2O2 cell death, % at 20 µM; H9c2 cardiomyocytes, H2O2 injury protection, ATPLite, 2 h; 0.63% of 360,000 active;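 active = compounds giving at least 50% protection of heart cells from peroxide-induced death in the single-dose screen, raw or plate-pattern-corrected value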;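 note: 0% = DMSO wells with peroxide and 100% = DMSO wells without peroxide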
aDG glyco act: alpha-DG glycosylation activation. Pro5-aDG cells, alpha-DG glycosylation AlphaScreen (IIH6); 0% Pro5, 100% B10-LARGE cell signal. activation, % at 10 µM. 0.22% of 360,000 active. AID 624168;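 active = activation of at least 8% versus controls, or a plate z-score of at least 8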;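 note: Pro5 are CHO cells carrying HIG-tagged alpha-DG that lacks glycosylation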
PfG6PD confirm: PfG6PD inhibition, single-dose confirmed | shares compounds with PfG6PD inh | recombinant PfGluPho, NADPH-diaphorase-resazurin fluorescence | inhibition, % at 20 µM | 34% of 2,400 active | AID 504753;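 active = inhibition of at least 50% at 20 µM in any single replicate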;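 note: 0% = DMSO with substrate and 100% = DMSO lacking glucose-6-phosphate substrate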
Diaphorase 10uM: counter-screen for P. falciparum G6PD inhibitors: diaphorase inhibitors, oxidizers. 39% of 820 active. shares compounds with PfG6PD inh. inhibition, % at 20 µM. diaphorase-coupled resazurin reduction, fluorescence, NADPH 10 uM;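 active = average inhibition reaching 50% or more with the compound at 20 µM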;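 note: resorufin red fluorescence formed as diaphorase reduces resazurin using NADPH; 0% = DMSO with enzyme and 100% = DMSO without enzyme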
Diaphorase 30uM: diaphorase inhibition or oxidation at 30 uM NADPH; inhibition, % at 20 µM; 29% of 820 active; shares compounds with PfG6PD inh; Diaphorase/resazurin coupled assay, resorufin fluorescence;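 active = inhibition averaging 50% or more, tested at 20 µM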;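 note: 0% = DMSO with enzyme and 100% = DMSO wells lacking diaphorase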
Numbers without * were called inactive; . = no result given; ! = not active in a repeat.

SMILES | FAS-TE inh | CRFR2-BP ag | CRFR2-BP antag | PfG6PD inh | Cardio protect | aDG glyco act | PfG6PD confirm | others
CCOC(=O)C1=C(C)Nc2ncnn2C1c1ccc(N(C)C)cc1 (stereo unspecified) | -8 | 0 | 2 | 61*! | 6 | 0 | 29
O=C(Nc1nnc(S(=O)(=O)N2CCCCC2)s1)c1cccc(Br)c1 | 5 | 14 | 58* | 100* | -21 | 0 | 61* | Diaphorase 10uM=69*;Diaphorase 30uM=46
C#CCCc1cscc1/C=[N+](\[O-])c1ccc(C(=O)OCC)cc1 | 4 | -3 | -9 | 116* | 0 | 0 | 103* | Diaphorase 10uM=43;Diaphorase 30uM=15
COc1ccc(CN(CCN)C2CC(C)N(C)CC2C)cc1 (stereo unspecified) | -1 | 7 | 4 | -7 | 4 | 0 | .
CCc1ccc(C2=CSC3=NCCN23)cc1 | -133 | -2 | 8 | -12 | 2 | 0 | .
Cc1cc(C)c(NS(=O)(=O)c2cccc3cccnc23)c(C)c1 | 7 | -3 | 6 | 46 | -1 | 0 | 22
C=CCNC(=O)c1ccc(C2SCC(=O)N2Cc2ccco2)cc1 (stereo unspecified) | -2 | 3 | 2 | 16 | -1 | 0 | .
CCOC1=C2CN(S(=O)(=O)c3ccc(C)cc3)[C@H](c3ccccc3)C[C@@H]2N(S(=O)(=O)c2ccc(Br)cc2)[C@H](c2ccccc2)C1 | 21 | . | . | . | -9 | 1 | .
CCc1nnc(NS(=O)(=O)c2ccc(NC(=S)NC(=O)/C=C/c3ccc(OC)cc3)cc2)s1 | 12 | -3 | 44 | -12 | -11 | 0 | .
COc1ccccc1NC(=O)Nc1nn(C)c2cccc(N(C)C)c12 | 14 | 0 | -7 | 64* | 6 | 0 | 21
CC(C)Cn1c(N)c(C(=O)COC(=O)c2ccc(O)cc2O)c(=O)n(C)c1=O | 0 | -1 | -7 | 6 | -13 | 0 | .
COc1ccc(C2(CNC(=O)c3ccc(OC)c([N+](=O)[O-])c3)CCCCC2)cc1OC | 28 | -1 | -57 | 85* | -1 | 0 | 53* | Diaphorase 10uM=54*;Diaphorase 30uM=43
Cc1c(C(=O)Nc2nc(-c3ccccn3)cs2)oc2ccccc12 | 14 | 2 | 3 | 62* | 54* | 1 | 25
COc1ccc(Br)cc1/C=N/NC(=O)CNC(=O)C1COc2ccccc2O1 (stereo unspecified) | 11 | 0 | -18 | 119* | 7 | 0 | 103* | Diaphorase 10uM=97*;Diaphorase 30uM=77*
Nc1ccccc1SC(CC(=O)c1ccccc1)c1ccc([N+](=O)[O-])cc1 (stereo unspecified) | 21 | -1 | -11 | 61* | -22 | 0 | 10
COc1ccc(OCC(=O)N2CCN(C(=O)c3ccc(F)cc3)CC2)cc1 | -4 | 0 | 3 | -12 | 2 | 0 | .
O=C(O)c1cc(N2C(=O)C=CC2=O)cc(N2C(=O)C=CC2=O)c1 | 0 | -4 | 23 | 121* | 6 | 0 | 105* | Diaphorase 10uM=-23;Diaphorase 30uM=5
Cc1ccc(S(=O)(=O)N2[C@@H](c3ccc(Cl)cc3)C(C(=O)O)=CC[C@H]2c2ccc(C(C)C)cc2)cc1 | 32 | -2 | 14 | -20 | -8 | 0 | .
O=C(Nc1nc2c(s1)CN(Cc1ccccc1)CC2)C1CCC1 | -8 | 8 | -15 | -9 | 15 | 0 | .
O=C(CCl)N(O)c1ccc(C=Cc2ccccc2)cc1 | -31 | 3 | -16 | 62* | -7 | 0 | -6
COc1cc(OC)cc(C(=O)N[C@H](C(=O)OCC(=O)N2CCc3ccccc32)C(C)C)c1 | 3 | 1 | -1 | 18 | -20 | 0 | .
Cc1ccc(N2CC(C(=O)NCc3n[nH]c(=O)c4ccccc34)CC2=O)cc1 (stereo unspecified) | -5 | 0 | 28 | 6 | 47 | 0 | .
Nc1c(-c2ccccc2)nc(Cl)nc1-c1ccccc1 | 0 | 2 | -8 | -9 | 1 | 0 | .
O=C(NCc1ccc(F)cc1)c1cccc2c1C(=O)c1ccc(N3CCOCC3)cc1S2(=O)=O | -4 | 28 | -2 | -19 | 9 | 0 | .
CCOC(=O)C1(C)CCN1C(=O)c1ccc(F)c(Cl)c1 (stereo unspecified) | -4 | . | . | . | 4 | 0 | .
SMILES | FAS-TE inh | CRFR2-BP ag | CRFR2-BP antag | PfG6PD inh | Cardio protect | aDG glyco act | PfG6PD confirm | others
CCOC(=O)c1ccc(-n2c(N)c(C(=O)NCc3ccco3)sc2=S)cc1 | 11 | 0 | 31 | 83* | -1 | 0 | 38
O=C1Nc2cc(C(=O)NCCN3CCCCCC3)ccc2S/C1=C/c1ccccc1F | -16 | 5 | -16 | 99* | -12 | 1 | 45
Cc1nc(NS(=O)(=O)c2ccccc2)sc1C(=O)N/N=C/c1ccccc1 | -7 | -1 | 4 | 74* | -7 | 0 | 43
C/C(=N/NC(N)=S)c1ccc(Br)s1 | -8 | 1 | -4 | 1 | -4 | 0 | .
Oc1c(Cl)cc(Cl)cc1C=Nc1cc(C(F)(F)F)ccc1N1CCc2ccccc2C1 | 19 | 7 | -8 | 72* | -21 | 0 | -8
COc1cc(C(c2sc3nc(C)nn3c2O)N2CCc3ccccc3C2)cc(OC)c1OC (stereo unspecified) | -7 | -1 | 7 | -15 | 14 | 0 | .
O=C(Nc1cccc(F)c1)c1ccc(-c2ccccc2Cl)o1 | 38 | 5 | -10 | 79* | -22 | 0 | -7
CCN(CC)c1ccc(NC(=O)c2cccc(C)c2)cc1S(=O)(=O)Nc1ccccc1OC | 25 | 0 | 10 | 73* | -9 | 0 | 54* | Diaphorase 10uM=-17;Diaphorase 30uM=-19
COc1cccc(-c2nn3c(-c4cc(C)[nH]n4)nnc3s2)c1 | -5 | 0 | 2 | 13 | 11 | 0 | .
O=C(Nc1ccccc1C(=O)N/N=C/c1ccc(F)cc1)c1ccccc1Br | 17 | 0 | -2 | 104* | -15 | 0 | 84* | Diaphorase 10uM=69*;Diaphorase 30uM=59*
CCOC(=O)Cc1nn[nH]n1 | -4 | 0 | 17 | 12 | -5 | 0 | .
O=C(O)c1ccc(-n2cc(-c3cc4ccccc4oc3=O)[nH]c2=S)cc1 | -2 | 1 | 22 | 61* | -4 | 0 | 25
CCOC(=O)N1CCN(C(=O)Nc2ccc3oc(C)nc3c2)CC1 | -7 | -1 | 14 | 62* | 2 | 1 | -4
N#CCCN(C(=O)COC(=O)C1CCN(S(=O)(=O)c2ccccc2C(F)(F)F)CC1)c1ccccc1 | 20 | -1 | 6 | 1 | 0 | 1 | .
